# CYP2C9 inh: blocks human cytochrome P450 2C9. P11712. CYP2C9 Supersomes, luciferin-H conversion, luminescence. inhibition, % at 5 µM. hit rate 20% among 96,000;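 active = blocking of liver enzyme CYP2C9 beyond about 50% at 5 µM, limit read from the data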
# Target sequence (P11712 whole entry, looked up): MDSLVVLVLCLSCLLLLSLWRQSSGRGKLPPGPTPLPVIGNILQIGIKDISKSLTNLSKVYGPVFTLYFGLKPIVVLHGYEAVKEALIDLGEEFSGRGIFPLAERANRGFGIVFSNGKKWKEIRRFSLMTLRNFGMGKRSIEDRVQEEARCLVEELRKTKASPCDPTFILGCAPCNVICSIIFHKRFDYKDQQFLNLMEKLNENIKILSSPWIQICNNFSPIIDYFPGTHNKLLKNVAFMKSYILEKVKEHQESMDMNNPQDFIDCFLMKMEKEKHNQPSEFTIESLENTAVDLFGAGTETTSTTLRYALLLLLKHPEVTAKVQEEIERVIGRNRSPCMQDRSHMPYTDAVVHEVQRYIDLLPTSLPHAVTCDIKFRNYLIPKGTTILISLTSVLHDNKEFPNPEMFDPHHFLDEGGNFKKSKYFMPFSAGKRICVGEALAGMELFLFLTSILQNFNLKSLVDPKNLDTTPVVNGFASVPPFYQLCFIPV
# CYP2C19 inh: inhibitors of human CYP2C19; P33261; CYP2C19 Supersomes, luciferin-H EGE luminescence, 30 min; inhibition, % at 5 µM; hit rate 21% among 96,000; AID 778;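 active = CYP2C19 inhibition above a set limit at 5 µM in the primary screen, cut at about 50% in these data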;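 also: plate controls were negative control wells for no effect and 2.5 mM tranylcypromine positive control for full effect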
# CYP2C19 act: activators of human cytochrome P450 2C19. 96,000 tested, under 10 active. recombinant CYP2C19, luciferin-H EGE luminescence; active compounds read high; 0 = fully inhibited enzyme, 1 = untreated enzyme. P33261. activation factor at 5 µM;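 active = activation factor of at least 2 at 5 µM in the primary screen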;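 also: 0 = wells with 2.5 mM tranylcypromine and 1 = vehicle-only wells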
# PostGolgi ctrl: yeast control strain growth, post-Golgi counter-screen; efflux-deficient yeast background strain, growth absorbance A615, 16 h; inhibition, % at 10 µM; hit rate 5% among 98,000
# CYP2C9 act: CYP2C9 (human) activation. recombinant CYP2C9, luciferin-H conversion, luminescence; active compounds read high; factor 1 = untreated enzyme, 0 = blocked. hit rate 1.4% among 96,000. AID 1024. activation factor at 5 µM. P11712;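 active = activation factor of 2 or more for CYP2C9 at a 5 µM dose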;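 also: 0 = sulfaphenazole-blocked wells and 1 = vehicle-only wells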
# PostGolgi yeast: growth inhibition of a yeast mutant, post-Golgi transport screen; post-Golgi transport phenotypic cell assay; inhibition, % at 10 µM; hit rate 0.9% among 98,000; AID 739;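 also: yeast cells grown in 1536-well plates; yeast grown about 18 h at 30C before absorbance read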
# Numbers without * were called inactive; . = no result given. In the library only some 32% were active in any assay of this set; here they are far more common. Rule as the data show it, unless noted: active = inhibition above about 30%; inactive = the rest.
SMILES,CYP2C9 inh,CYP2C19 inh,CYP2C19 act,PostGolgi ctrl,CYP2C9 act,PostGolgi yeast
COc1ccc(CCN2C(=O)C3C4C=CC(C4)C3C2=O)cc1OC (configuration not stated),-6,57*,0.4,9,1.1,24
COc1ccc(N2CSC3=C(C#N)C(c4cccc(OC)c4OC)CC(=O)N3C2)cc1 (configuration not stated),7,-3,1,0,0.9,6
CC1CN(C(=O)CSc2nnc(-c3ccncc3)n2-c2ccccc2)CC(C)O1 (configuration not stated),24,76*,0.2,-8,0.8,22
Cc1nc(N)nc(OCC(F)(F)C(F)F)c1Br,21,19,0.8,-3,0.8,-4
CC(=O)N1CSCC1C(=O)N1CCN(c2ccc(N3CCOCC3)nn2)CC1 (configuration not stated),-5,-15,1.1,-5,1.1,-10
CCOC(=O)CCCc1sc(N)nc1-c1[nH]c(=O)[nH]c1C,-4,-17,1.2,-2,1,3
CC(C)NC(=O)c1ccccc1NC(=O)c1ccccc1N(C)S(C)(=O)=O,15,-5,1,6,0.9,4
O=C(CN1CCCC1)Nc1ccc(NC(=O)Nc2ccccc2)cc1,-12,-14,1.1,4,1.1,10
Cc1ccccc1C1CC(c2ccccc2)Nc2ncnn21 (configuration not stated),10,36,0.6,7,0.9,0
Cn1nnnc1CCOCCc1nnnn1C,2,-2,1,1,1,7
Cc1cc(NC(=O)CSc2ccc(-c3ccccc3)nn2)no1,35,44,0.6,7,0.7,-1
O=S(=O)(NCC(c1cccnc1)N1CCN(c2ccccc2F)CC1)c1cccs1 (configuration not stated),66*,86*,0.1,35*,0.3,62*
C=CCn1c(N)c(C(=O)NCCC2=CCCCC2)sc1=S,22,5,1,-4,0.8,-17
Cn1c(=O)[nH]c(=O)c2c1nc(NCCCn1ccnc1)n2CCOc1ccccc1,98*,99*,0,3,0,1
CC1CN(C)C(C)CC1NCc1ccc2c(c1)OCO2 (configuration not stated),5,14,0.9,4,0.9,17
CSCC[C@H](NC(=O)c1ccc(Cl)c(S(=O)(=O)N2CCCC2)c1)c1nc2ccccc2[nH]1,68*,59*,0.4,-1,0.3,-3
CCOc1ccccc1-n1c(CN2CCN(C(=O)c3ccco3)CC2)nc2ccccc2c1=O,65*,57*,0.4,1,0.3,-6
CC(=O)N(CCCN1CCOCC1)Cc1ccncc1,7,8,0.9,1,0.9,0
Fc1cccc(C[n+]2csc3ccccc32)c1,62*,37,0.6,6,0.4,20
CCOC(=O)NC1(NC2CCCCC2)Oc2ccccc2O1,57*,34,0.7,12,0.4,2
Cc1c(C(=O)N2CCCCC2)sc(N)c1C#N,18,19,0.8,17,0.8,4
Cc1oc2c(cc(NS(=O)(=O)c3ccc4c5c(cccc35)C(=O)N4)c3ccccc32)c1C(=O)OC(C)C,89*,39,0.6,17,0.1,-3
COc1cccc(NC(=O)CN2CCN(c3ccccc3F)CC2)c1,67*,62*,0.4,32*,0.3,-8
COc1ccccc1CNC(=O)CN1C(=O)C(C)N(c2ccc(C)cc2)C1=O (configuration not stated),10,19,0.8,-4,0.9,-2
COc1cccc(/C(O)=C2/C(=O)C(=O)N(CCCN(C)C)C2c2cccc(Cl)c2)c1 (configuration not stated),-17,-27,1.3,.,1.2,.
SMILES,CYP2C9 inh,CYP2C19 inh,CYP2C19 act,PostGolgi ctrl,CYP2C9 act,PostGolgi yeast
Cc1ccc(-n2c(C)cc(C(=O)OCC(=O)N(C)C3CCS(=O)(=O)C3)c2C)cc1 (configuration not stated),4,-3,1,18,1,6
O=S(Cc1ccc(Cl)cc1)CC(O)(c1ccccc1)c1ccccc1 (configuration not stated),36,80*,0.2,4,0.6,-5
Cc1cc(C)c(S(=O)(=O)c2ccccc2)c(OC(=O)c2cc(F)c(F)cc2Cl)n1,7,3,1,1,0.9,-3
COCC(=O)Nc1ccccc1C#N,-5,4,1,-4,1,7
COc1ccc(-c2noc(-c3cc(C)cc(C)c3)n2)cc1OC,-77,8,0.9,-2,1.8,2
CCOC(=O)c1sc(NC(=O)CSc2n[nH]c(-c3ccccc3)n2)c(C#N)c1C,72*,19,0.8,41*,0.3,-7
O=C(CSc1nnc(-c2ccccn2)n1Cc1ccccc1)NC1CCCC1,33,38,0.6,1,0.7,18
Cc1cccc(C)c1NC(=O)c1c(-c2ccccc2)noc1C,10,43,0.6,5,0.9,0
N#Cc1cccc(C(c2nnnn2Cc2ccccc2)N2CCCC2)c1 (configuration not stated),23,56*,0.4,18,0.8,14
COc1ccc(CNC(=O)Nc2cccc3ccccc23)cc1,-36,89*,0.1,10,1.4,-2
Cc1ccc(Cn2cc(SCC(=O)Nc3nccs3)c3ccccc32)cc1,91*,-10,1.1,-6,0.1,-4
Cc1ccccc1C(=O)N1CCC(C(=O)Nc2cccc(F)c2)CC1,51*,32,0.7,-6,0.5,3
COc1ccc(NS(=O)(=O)c2ccc(OCC(=O)N3CCCC3)cc2)cc1,-9,20,0.8,1,1.1,-1
O=C(NCCCn1ccnc1)c1csc2ccccc12,87*,87*,0.1,25,0.1,17
Cc1c(N=C2C(=O)Nc3ccccc32)c(=O)n(-c2ccccc2)n1C,-11,-2,1,24,1.1,-4
COc1cc(CCC(=O)OCn2nnc3ccccc3c2=O)cc(OC)c1OC,1,-5,1,-6,1,-4
CCOCCn1c(SCc2c(F)cccc2Cl)nc2c1c(=O)[nH]c(=O)n2C,6,22,0.8,3,0.9,3
Clc1ccc(COc2ccccn2)cc1Cl,2,71*,0.3,-5,1,2
COc1cccc(C2CC(c3ccccc3)Nc3ncnn32)c1 (configuration not stated),44,95*,0.1,4,0.6,15
O=C(NCc1ccco1)c1ccc2ccccc2c1,-4,28,0.7,4,1,7
Cn1c(=O)[nH]c(=O)c2c1nc(SCCN1CCOCC1)n2CCCc1ccccc1,67*,23,0.8,-2,0.3,-2

# Compound activity deposited in PubChem by several laboratories.
